Results published in PMC7862700, “An all-to-all approach to the identification of sequence-specific readers for epigenetic DNA modifications on cytosine”.

Key:
Assay in all cases: DAPPL (digital affinity profiling via proximity ligation, sequencing); 10 mM Tris-HCl pH 7.5, 50 mM NaCl, 1 mM DTT, 4% glycerol, room temperature, 30 min; GST-TFs on glutathione beads, 16-mer random dsDNA library, 0.1% formaldehyde crosslink after washing; high values mean tight binding
Conditions in all cases: protein: recombinant; tags: N-terminal GST; dsDNA, one strand shown
[1] = biological target: T1, FLI1 (Homo sapiens, UniProt Q01543 1-452)
T1 sequence: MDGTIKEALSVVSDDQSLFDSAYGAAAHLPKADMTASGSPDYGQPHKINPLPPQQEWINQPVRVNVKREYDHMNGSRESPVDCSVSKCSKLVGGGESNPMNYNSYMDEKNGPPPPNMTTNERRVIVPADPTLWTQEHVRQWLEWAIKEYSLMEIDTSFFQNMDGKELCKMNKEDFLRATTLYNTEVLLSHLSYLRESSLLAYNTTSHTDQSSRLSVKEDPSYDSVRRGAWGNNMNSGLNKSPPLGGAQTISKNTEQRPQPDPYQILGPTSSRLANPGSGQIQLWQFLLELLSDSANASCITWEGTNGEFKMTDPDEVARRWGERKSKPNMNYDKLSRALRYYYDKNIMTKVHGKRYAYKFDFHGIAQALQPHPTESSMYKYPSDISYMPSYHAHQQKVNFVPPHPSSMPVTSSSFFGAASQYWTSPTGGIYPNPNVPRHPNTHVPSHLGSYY
How it was run: (§1)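 Binding signal is defined as a hexamer's read frequency for one factor over its frequency for the tag-only sample. To obtain reads, GST-fused human transcription factors were expressed in yeast, captured on glutathione beads, barcoded with DNA and pooled with that sample. Pools met 200 nmole of a 16-mer random double-stranded DNA library in Tris/NaCl/DTT/glycerol buffer for 30 min at room temperature before washing, 0.1% formaldehyde crosslinking, proximity ligation (BsaI/T4 ligase, 1 h, 37 °C), PCR and Illumina NextSeq500 sequencing.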

[2] = biological target: T2, ELK1 (Homo sapiens, UniProt P19419 1-428)
T2 sequence: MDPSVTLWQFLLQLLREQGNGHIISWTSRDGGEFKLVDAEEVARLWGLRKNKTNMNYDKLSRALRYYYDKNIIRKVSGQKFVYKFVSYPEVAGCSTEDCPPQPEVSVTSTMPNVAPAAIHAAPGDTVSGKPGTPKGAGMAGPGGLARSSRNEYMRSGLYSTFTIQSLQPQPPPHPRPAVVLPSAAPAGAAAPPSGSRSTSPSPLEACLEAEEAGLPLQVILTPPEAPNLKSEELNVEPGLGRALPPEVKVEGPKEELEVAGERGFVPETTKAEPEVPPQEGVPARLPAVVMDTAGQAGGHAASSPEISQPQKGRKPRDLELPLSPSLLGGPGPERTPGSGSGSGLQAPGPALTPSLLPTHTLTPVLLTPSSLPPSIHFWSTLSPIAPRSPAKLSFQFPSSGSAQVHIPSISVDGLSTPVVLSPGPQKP
How it was run: as §1

[3] = biological target: T3, GABPA (Homo sapiens, UniProt Q06546 1-454)
T3 sequence: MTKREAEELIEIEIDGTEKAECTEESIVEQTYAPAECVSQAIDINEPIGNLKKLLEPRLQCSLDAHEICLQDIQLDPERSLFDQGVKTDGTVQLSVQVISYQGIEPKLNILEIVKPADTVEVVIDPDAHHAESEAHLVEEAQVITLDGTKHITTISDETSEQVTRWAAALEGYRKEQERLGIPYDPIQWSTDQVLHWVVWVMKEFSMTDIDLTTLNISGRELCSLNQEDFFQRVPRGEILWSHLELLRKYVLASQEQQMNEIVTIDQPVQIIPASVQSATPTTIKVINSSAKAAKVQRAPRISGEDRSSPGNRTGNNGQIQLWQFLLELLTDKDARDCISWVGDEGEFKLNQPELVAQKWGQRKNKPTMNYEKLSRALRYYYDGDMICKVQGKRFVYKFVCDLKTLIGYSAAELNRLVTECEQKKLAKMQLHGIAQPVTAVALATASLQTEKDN
How it was run: as §1

[4] = biological target: T4, ERG (Homo sapiens, UniProt P11308 1-479)
T4 sequence: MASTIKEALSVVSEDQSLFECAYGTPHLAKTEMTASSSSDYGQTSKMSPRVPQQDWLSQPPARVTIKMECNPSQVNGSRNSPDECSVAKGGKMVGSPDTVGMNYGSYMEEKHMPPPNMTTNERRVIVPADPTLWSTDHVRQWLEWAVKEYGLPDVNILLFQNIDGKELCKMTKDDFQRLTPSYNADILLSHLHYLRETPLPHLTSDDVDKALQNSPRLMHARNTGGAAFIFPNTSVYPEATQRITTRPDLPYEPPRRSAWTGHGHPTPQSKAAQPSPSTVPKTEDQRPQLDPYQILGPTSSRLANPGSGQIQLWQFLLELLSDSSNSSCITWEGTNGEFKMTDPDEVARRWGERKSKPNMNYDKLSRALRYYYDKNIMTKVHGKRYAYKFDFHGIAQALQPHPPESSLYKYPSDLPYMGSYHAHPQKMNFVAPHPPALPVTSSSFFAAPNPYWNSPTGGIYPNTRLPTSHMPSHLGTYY
How it was run: as §1

[5] = biological target: ELF1 (Homo sapiens, UniProt P32519 1-619)
How it was run: as §1

[6] = biological target: T5, EHF (Homo sapiens, UniProt Q9NZC4 1-300)
T5 sequence: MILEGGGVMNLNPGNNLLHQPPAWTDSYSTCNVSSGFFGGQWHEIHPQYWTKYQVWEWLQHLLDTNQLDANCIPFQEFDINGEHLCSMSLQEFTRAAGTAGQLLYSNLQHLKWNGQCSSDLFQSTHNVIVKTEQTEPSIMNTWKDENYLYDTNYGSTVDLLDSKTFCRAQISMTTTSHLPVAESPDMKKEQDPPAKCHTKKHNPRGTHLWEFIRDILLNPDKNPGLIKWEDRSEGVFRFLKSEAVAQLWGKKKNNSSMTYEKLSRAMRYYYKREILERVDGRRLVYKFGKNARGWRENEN
How it was run: as §1

[7] = biological target: SPI1 (Homo sapiens, UniProt P17947 1-270)
How it was run: as §1

[8] = biological target: SPIB (Homo sapiens, UniProt Q01892 1-262)
How it was run: as §1

[9] = biological target: T6, ELK3 (Homo sapiens, UniProt P41970 1-407)
T6 sequence: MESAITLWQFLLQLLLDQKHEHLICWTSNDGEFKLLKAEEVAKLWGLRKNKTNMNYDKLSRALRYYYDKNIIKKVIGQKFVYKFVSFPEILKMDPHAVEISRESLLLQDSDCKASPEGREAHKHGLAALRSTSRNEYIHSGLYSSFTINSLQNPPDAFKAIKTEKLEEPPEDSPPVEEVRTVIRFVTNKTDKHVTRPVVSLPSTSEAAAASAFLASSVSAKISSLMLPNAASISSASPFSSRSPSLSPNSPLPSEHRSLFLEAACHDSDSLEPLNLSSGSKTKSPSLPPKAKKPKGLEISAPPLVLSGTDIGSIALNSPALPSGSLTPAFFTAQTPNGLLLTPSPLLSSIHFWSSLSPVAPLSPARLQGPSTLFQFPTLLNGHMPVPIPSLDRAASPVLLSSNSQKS
How it was run: as §1

[10] = biological target: T7, FEV (Homo sapiens, UniProt Q99581 1-238)
T7 sequence: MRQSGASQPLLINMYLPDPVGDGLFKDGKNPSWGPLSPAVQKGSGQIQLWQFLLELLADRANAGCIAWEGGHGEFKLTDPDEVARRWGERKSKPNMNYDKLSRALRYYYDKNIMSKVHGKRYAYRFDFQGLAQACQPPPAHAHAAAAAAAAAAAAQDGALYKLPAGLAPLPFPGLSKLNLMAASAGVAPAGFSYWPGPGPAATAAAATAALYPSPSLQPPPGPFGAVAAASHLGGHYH
How it was run: as §1

[11] = biological target: ETV5 (Homo sapiens, UniProt P41161 1-510)
How it was run: as §1

[12] = biological target: T8, SPIC (Homo sapiens, UniProt Q8N5J4 1-248)
T8 sequence: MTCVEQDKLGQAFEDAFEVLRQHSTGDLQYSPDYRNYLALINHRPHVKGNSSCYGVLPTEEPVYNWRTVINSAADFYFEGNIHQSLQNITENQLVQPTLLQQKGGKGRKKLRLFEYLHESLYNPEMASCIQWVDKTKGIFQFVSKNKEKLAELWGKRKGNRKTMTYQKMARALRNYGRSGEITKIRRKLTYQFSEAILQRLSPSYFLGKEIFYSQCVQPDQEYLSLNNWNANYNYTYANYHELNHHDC
How it was run: as §1

[13] = biological target: ELF4 (Homo sapiens, UniProt Q99607 1-663)
How it was run: as §1

[14] = biological target: T9, ELK4 (Homo sapiens, UniProt P28324-2 1-405)
T9 sequence: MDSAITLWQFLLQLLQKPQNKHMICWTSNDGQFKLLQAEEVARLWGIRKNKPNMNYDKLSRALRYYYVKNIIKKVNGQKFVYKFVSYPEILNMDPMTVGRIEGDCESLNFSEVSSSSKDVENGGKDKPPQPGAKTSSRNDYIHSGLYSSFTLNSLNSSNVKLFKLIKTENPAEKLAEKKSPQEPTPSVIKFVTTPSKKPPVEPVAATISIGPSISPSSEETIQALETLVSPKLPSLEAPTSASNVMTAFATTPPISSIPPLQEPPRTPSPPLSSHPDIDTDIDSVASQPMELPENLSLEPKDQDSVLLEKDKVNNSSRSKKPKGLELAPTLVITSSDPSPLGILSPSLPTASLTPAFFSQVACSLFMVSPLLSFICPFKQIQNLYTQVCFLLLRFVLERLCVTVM
How it was run: as §1

[15] = biological target: T10, ETV2 (Homo sapiens, UniProt O00321 1-342)
T10 sequence: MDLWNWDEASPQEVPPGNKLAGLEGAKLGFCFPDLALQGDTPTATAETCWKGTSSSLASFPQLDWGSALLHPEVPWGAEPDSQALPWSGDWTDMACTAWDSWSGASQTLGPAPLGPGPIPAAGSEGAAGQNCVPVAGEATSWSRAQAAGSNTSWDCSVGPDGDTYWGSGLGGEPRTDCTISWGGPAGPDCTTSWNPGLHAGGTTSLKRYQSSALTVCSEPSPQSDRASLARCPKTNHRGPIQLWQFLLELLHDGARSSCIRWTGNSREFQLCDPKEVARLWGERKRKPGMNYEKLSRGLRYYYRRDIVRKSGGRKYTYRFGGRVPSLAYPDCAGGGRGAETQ
How it was run: as §1

[16] = biological target: T11, ELF3 (Homo sapiens, UniProt P78545 1-371)
T11 sequence: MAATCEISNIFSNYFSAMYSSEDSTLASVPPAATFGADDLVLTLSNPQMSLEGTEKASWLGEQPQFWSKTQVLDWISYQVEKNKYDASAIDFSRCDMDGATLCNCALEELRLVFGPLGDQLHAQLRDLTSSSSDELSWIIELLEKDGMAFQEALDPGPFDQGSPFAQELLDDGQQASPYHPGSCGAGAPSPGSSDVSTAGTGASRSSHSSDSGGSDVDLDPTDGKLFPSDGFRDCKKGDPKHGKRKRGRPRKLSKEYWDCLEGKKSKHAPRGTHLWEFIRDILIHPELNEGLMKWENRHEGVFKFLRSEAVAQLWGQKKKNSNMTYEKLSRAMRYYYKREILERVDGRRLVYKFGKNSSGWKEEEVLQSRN
How it was run: as §1

[17] = biological target: ETV1 (Homo sapiens, UniProt P50549 1-477)
How it was run: as §1

Chain of ETV1 (P50549 whole entry): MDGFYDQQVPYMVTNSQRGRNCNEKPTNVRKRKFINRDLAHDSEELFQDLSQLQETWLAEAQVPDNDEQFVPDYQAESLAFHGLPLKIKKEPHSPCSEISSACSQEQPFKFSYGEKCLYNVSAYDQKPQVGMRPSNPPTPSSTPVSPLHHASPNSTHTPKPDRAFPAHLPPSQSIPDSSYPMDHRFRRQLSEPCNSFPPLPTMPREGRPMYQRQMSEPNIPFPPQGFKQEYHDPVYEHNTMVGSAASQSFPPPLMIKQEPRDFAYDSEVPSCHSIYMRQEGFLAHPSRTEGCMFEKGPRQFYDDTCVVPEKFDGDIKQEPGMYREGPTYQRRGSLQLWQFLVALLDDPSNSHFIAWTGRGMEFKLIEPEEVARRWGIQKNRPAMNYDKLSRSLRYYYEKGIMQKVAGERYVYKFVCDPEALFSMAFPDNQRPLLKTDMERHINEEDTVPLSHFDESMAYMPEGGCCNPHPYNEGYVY
Chain of ELF1 (P32519 whole entry): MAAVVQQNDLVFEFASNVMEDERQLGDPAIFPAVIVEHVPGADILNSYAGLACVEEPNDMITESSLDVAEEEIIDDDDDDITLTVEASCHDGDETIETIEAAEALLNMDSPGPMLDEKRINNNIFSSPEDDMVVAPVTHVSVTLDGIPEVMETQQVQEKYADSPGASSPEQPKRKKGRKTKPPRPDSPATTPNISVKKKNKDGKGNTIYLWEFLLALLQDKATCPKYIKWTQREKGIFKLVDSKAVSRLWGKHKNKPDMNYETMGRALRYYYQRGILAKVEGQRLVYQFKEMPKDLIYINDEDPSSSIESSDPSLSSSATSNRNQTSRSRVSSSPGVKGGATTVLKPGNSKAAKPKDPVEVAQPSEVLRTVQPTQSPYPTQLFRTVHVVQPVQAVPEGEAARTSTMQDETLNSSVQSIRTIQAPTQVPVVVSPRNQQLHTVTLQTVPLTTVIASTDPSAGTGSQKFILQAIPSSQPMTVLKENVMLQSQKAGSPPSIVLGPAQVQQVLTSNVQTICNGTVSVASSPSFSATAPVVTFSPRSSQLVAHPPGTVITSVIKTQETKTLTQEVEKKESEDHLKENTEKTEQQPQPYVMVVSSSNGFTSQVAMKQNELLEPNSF
Chain of ETV5 (P41161 whole entry): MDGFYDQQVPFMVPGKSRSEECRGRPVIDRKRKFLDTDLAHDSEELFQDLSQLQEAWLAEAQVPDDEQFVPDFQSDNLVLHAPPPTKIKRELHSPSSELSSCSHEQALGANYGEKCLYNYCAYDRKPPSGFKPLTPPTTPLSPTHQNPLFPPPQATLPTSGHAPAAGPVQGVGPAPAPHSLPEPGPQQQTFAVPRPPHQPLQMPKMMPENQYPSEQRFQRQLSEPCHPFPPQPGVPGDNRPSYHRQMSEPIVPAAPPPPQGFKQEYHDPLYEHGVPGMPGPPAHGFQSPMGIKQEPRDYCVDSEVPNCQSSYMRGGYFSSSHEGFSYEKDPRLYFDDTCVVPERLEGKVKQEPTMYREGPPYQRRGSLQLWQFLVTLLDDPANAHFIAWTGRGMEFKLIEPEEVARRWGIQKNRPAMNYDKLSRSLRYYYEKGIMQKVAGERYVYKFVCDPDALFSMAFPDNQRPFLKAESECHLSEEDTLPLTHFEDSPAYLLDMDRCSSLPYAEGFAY
Chain of ELF4 (Q99607 whole entry): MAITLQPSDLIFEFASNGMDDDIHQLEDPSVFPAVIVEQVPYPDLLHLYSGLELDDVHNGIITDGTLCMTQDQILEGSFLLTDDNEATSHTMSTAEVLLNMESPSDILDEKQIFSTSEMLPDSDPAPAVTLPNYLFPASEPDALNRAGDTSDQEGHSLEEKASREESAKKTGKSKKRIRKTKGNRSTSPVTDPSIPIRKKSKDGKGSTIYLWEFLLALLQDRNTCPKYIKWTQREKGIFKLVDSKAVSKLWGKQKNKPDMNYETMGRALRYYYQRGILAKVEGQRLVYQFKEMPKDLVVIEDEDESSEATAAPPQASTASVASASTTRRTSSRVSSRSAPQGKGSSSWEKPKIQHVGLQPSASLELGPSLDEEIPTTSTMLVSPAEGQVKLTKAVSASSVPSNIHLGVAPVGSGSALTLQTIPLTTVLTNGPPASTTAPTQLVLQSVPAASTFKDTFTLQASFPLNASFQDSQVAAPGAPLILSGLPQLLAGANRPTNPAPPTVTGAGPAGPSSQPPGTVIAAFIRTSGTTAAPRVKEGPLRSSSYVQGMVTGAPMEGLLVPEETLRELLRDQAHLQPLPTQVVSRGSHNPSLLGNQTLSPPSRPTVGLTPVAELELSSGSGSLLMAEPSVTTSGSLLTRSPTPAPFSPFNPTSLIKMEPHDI
Chain of SPIB (Q01892 whole entry): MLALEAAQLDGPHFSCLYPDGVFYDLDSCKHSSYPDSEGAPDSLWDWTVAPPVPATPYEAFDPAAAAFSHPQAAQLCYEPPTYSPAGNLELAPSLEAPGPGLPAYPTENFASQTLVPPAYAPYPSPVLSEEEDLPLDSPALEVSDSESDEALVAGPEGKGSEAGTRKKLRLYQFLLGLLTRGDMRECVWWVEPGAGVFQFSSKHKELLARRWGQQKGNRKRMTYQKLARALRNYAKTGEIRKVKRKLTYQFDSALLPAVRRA

Sequence	binding signal [1]	binding signal [2]	binding signal [3]	binding signal [4]	binding signal [5]	binding signal [6]	binding signal [7]	binding signal [8]	binding signal [9]	binding signal [10]	binding signal [11]	binding signal [12]	binding signal [13]	binding signal [14]	binding signal [15]	binding signal [16]	binding signal [17]
CATTCA	1.17 fold enrichment (6-mer frequency, TF over GST control)	1.14 fold enrichment (6-mer frequency, TF over GST control)	1.1 fold enrichment (6-mer frequency, TF over GST control)	1.17 fold enrichment (6-mer frequency, TF over GST control)	1.13 fold enrichment (6-mer frequency, TF over GST control)	1.05 fold enrichment (6-mer frequency, TF over GST control)	1.07 fold enrichment (6-mer frequency, TF over GST control)	1.12 fold enrichment (6-mer frequency, TF over GST control)	1.16 fold enrichment (6-mer frequency, TF over GST control)	1.01 fold enrichment (6-mer frequency, TF over GST control)	1.12 fold enrichment (6-mer frequency, TF over GST control)	1.01 fold enrichment (6-mer frequency, TF over GST control)	1.11 fold enrichment (6-mer frequency, TF over GST control)	1.09 fold enrichment (6-mer frequency, TF over GST control)	1.03 fold enrichment (6-mer frequency, TF over GST control)	1.06 fold enrichment (6-mer frequency, TF over GST control)	1.15 fold enrichment (6-mer frequency, TF over GST control)
CACCCT	1.21 fold enrichment (6-mer frequency, TF over GST control)	1.26 fold enrichment (6-mer frequency, TF over GST control)	1.18 fold enrichment (6-mer frequency, TF over GST control)	1.16 fold enrichment (6-mer frequency, TF over GST control)	1.16 fold enrichment (6-mer frequency, TF over GST control)	1.02 fold enrichment (6-mer frequency, TF over GST control)	1.07 fold enrichment (6-mer frequency, TF over GST control)	1.16 fold enrichment (6-mer frequency, TF over GST control)	1.14 fold enrichment (6-mer frequency, TF over GST control)	1.15 fold enrichment (6-mer frequency, TF over GST control)	1.19 fold enrichment (6-mer frequency, TF over GST control)	1.13 fold enrichment (6-mer frequency, TF over GST control)	1.24 fold enrichment (6-mer frequency, TF over GST control)	1.07 fold enrichment (6-mer frequency, TF over GST control)	1.26 fold enrichment (6-mer frequency, TF over GST control)	1.08 fold enrichment (6-mer frequency, TF over GST control)	1.24 fold enrichment (6-mer frequency, TF over GST control)
ACCTGA	1.06 fold enrichment (6-mer frequency, TF over GST control)	1.12 fold enrichment (6-mer frequency, TF over GST control)	1.03 fold enrichment (6-mer frequency, TF over GST control)	1.12 fold enrichment (6-mer frequency, TF over GST control)	1.14 fold enrichment (6-mer frequency, TF over GST control)	1.09 fold enrichment (6-mer frequency, TF over GST control)	1.01 fold enrichment (6-mer frequency, TF over GST control)	1.1 fold enrichment (6-mer frequency, TF over GST control)	1.07 fold enrichment (6-mer frequency, TF over GST control)	1.13 fold enrichment (6-mer frequency, TF over GST control)	1.07 fold enrichment (6-mer frequency, TF over GST control)	1 fold enrichment (6-mer frequency, TF over GST control)	1.15 fold enrichment (6-mer frequency, TF over GST control)	1.14 fold enrichment (6-mer frequency, TF over GST control)	1.02 fold enrichment (6-mer frequency, TF over GST control)	1.14 fold enrichment (6-mer frequency, TF over GST control)	1.06 fold enrichment (6-mer frequency, TF over GST control)
